# PubChem BioAssay (NCI)
# About 83,000 compounds went through this panel and 20% of them were active in at least one assay; those are over-represented in the sample as a whole.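 Negative percent growth values reflect cell death: -40 means 40% of the cells present at the start died, and -100 means all died.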 Values without a mark were called inactive. Calls of active or inactive are those of the source. Rule for the calls: active = growth percent below 10; inactive = the rest.
# Legend:
# Experiment in all cases: NCI-60 one-dose screen, 48 h (100 = growth as untreated, 0 = no growth, -100 = all killed)
# Settings in all cases: 10 µM unless noted
# [1] = test system: NCI-H23 lung
# [2] = test system: NCI-H226 lung
# [3] = test system: NCI-H322M lung
# [4] = test system: HOP-62 NSCLC
# [5] = test system: NCI-H460 lung
# [6] = test system: HOP-92 NSCLC
# [7] = test system: NCI-H522 lung
# [8] = test system: A549/ATCC NSCLC
# [9] = test system: 786-0 renal
# [10] = test system: COLO 205 colon
SMILES,growth [1],growth [2],growth [3],growth [4],growth [5],growth [6],growth [7],growth [8],growth [9],growth [10]
O=C1/C(=C\c2cccc(OCCCCCOc3ccc(Cl)cc3)c2)N=C2SCCCN12,35%,60.3%,101%,71.1%,60.7%,48.1%,32.6%,45.5%,72.6%,60.1%
COc1cc2nc(Nc3cccc(Cl)c3)nc(N)c2cc1OC,88.2%,90.3%,89.7%,106%,66.9%,40.6%,101%,73.4%,62%,-60.1% (active)
CCN1CCN(Cc2ccc(-c3cc4c(N[C@H](C)c5ccccc5)ncnc4[nH]3)cc2)CC1,42.3%,50.9%,-2.25% (active),28.5%,21.9%,21.4%,6.19% (active),17.5%,50.3%,-21.4% (active)
CC(=O)OC1Oc2ccccc2-c2oc(=O)c(-c3cc4ccc(N(C)C)cc4oc3=O)cc21 (stereo not given),36.4%,55%,69.4%,69.4%,75.4%,-3.58% (active),6.65% (active),61.2%,55.2%,67.3%
COc1ccc2c(OCc3nnc4ccc(-c5ccccc5)nn34)ccnc2c1,70.2% [2.5 µM],84.7% [2.5 µM],92% [2.5 µM],77.5% [2.5 µM],110% [2.5 µM],98.7% [2.5 µM],85.8% [2.5 µM],94.1% [2.5 µM],93.7% [2.5 µM],95.3% [2.5 µM]
COC(=O)[C@H](Cc1ccccc1)NC(=O)[C@@H](OC)[C@@H]1Cc2cc3cc(OC4CC(OC5CC(O)C(O)C(C)O5)C(O)C(C)O4)c(C)c(O)c3c(O)c2C(=O)[C@H]1OC1CC(OC2CC(OC3CC(C)(O)C(O)C(C)O3)C(O)C(C)O2)C(O)C(C)O1 (stereo not given in full),-28.5% (active),-33% (active),7.54% (active),4.37% (active),4.92% (active),-17.5% (active),-30.7% (active),6.81% (active),0.647% (active),-36.7% (active)
O=C(Cn1ccnc1)Nc1ccc(-c2nc3ccccc3s2)cc1,57.4%,66.6%,98.3%,83.8%,79.8%,75.8%,74.7%,70.3%,78%,80.8%
Cc1cc(Nc2cc(N3CCN(C)CC3)nc(Sc3ccc(NC(=O)C4CC4)cc3)n2)n[nH]1,38.2%,36.3%,58.8%,18.4%,14.1%,12.1%,24.1%,20.6%,48.4%,-29.3% (active)
CN(C)CCOC(=O)Nc1nc2ccc(Sc3ccccc3)cc2[nH]1,44%,61.8%,36.9%,29.1%,13%,41.8%,-24% (active),38.7%,42.2%,8.53% (active)
Cc1cc(Nc2ncc(Cl)c(Nc3ccccc3S(=O)(=O)C(C)C)n2)c(OC(C)C)cc1C1CCNCC1,-86.5% (active),-64.8% (active),-93.9% (active),-94.5% (active),-86.5% (active),-92.3% (active),-89.3% (active),-99.8% (active),-91.2% (active),-88.2% (active)
Nc1nc(N)c2cc(CNc3ccc(C(=O)NC(CC(=O)O)C(=O)O)cc3)ccc2n1 (stereo not given),17.7%,23.2%,66.7%,19.7%,11.5%,48.5%,34.3%,-32.8% (active),15.8%,51.9%
Cc1cccc(Cl)c1NC(=O)c1cnc(Nc2cc(N3CCOCC3)cc(S(C)(=O)=O)c2)s1,81.5%,66%,-6.54% (active),11.8%,71.4%,-55.1% (active),7.33% (active),-0.245% (active),11.6%,-6.99% (active)
CC[C@H](Nc1ncnc2nc[nH]c12)c1nc2cccc(F)c2c(=O)n1-c1ccccc1,93%,93.3%,42.9%,75.6%,79.9%,49.2%,22.4%,43.2%,37.5%,96.1%
Cc1cc(-c2cc(O)ccc2Cl)cc2nnc(Nc3ccc(OCCN4CCCC4)cc3)nc12,-63.2% (active),-51.7% (active),-94.4% (active),-66.1% (active),-81.6% (active),-69.1% (active),-49.5% (active),-70.7% (active),-60.6% (active),-61.4% (active)
C[C@@H](Oc1cc(C(=O)Nc2ccc(C(=O)N3CCN(C)CC3)cc2)nnc1N)c1c(Cl)ccc(F)c1Cl,62.6%,66.9%,92.9%,64.8%,79.8%,48.3%,71.1%,55.8%,67.4%,55.1%
O=C1OCC2=C1C(c1cccc(F)c1)c1cc3c(cc1N2CCO)OCCO3 (stereo not given),25.4%,26.2%,45.3%,30.5%,9.42% (active),66.6%,17.1%,18.1%,26.4%,-5.04% (active)
COc1ccc(Br)cc1NC(=O)Nc1cccc2c1ccn2Cc1ccnc(N)c1,55.1%,22.2%,32.7%,-44.7% (active),14.6%,-7.4% (active),-50.9% (active),18.9%,31.2%,-57.5% (active)
CCNCCNc1cc(-c2ccc(Cl)c(Cl)c2)c(C#N)c2nc3ccccc3n12,-72.8% (active),-74.2% (active),-83.5% (active),-75.6% (active),-71.2% (active),-85.8% (active),-78.1% (active),-87.3% (active),-84.8% (active),-83.7% (active)
Cc1cc(N(CCNc2ccnc3cc(Cl)ccc23)Cc2ccc3c(c2)OCO3)nc(N2CCCC2)n1,20.8%,65.4%,13.5%,-25.8% (active),-9.96% (active),60.5%,-28.7% (active),8.39% (active),-92% (active),-78.2% (active)
Cc1nc2ccc(-n3ncc(C(=O)c4cc5ccccc5[nH]4)c3N)cc2[nH]1,74%,48.4%,86.5%,55.9%,5.14% (active),74.8%,36.5%,36.9%,55.2%,38.7%
Cc1sc2c(c1C)c(=O)nc1c(-c3nc(-c4ccccc4)cs3)n[nH]n12,91.9%,89.9%,101%,92.4%,96.2%,98.5%,94.3%,93%,103%,102%
COc1ccc2nc3cc(Cl)ccc3c(Nc3ccc(N(C)C)cc3)c2c1,91.9%,83.5%,109%,89.9%,70.6%,76.3%,86.6%,69.3%,96.9%,84.6%
O=C(Cn1c(=O)ccn(CCCCCCCCOc2ccc(Br)cc2)c1=O)Nc1ccc(Oc2ccc(Cl)cc2)cc1,47.8%,56.6%,102%,67.1%,56.8%,22.4%,44.6%,54.4%,65.7%,76.7%
COc1cnc2c(c1)C(=O)c1c-2n(CCCn2ccnc2)c(=O)c2cc(Cl)ccc12,-1.2% (active),6.75% (active),22.4%,-16.7% (active),1.24% (active),31.8%,12.3%,17.4%,-17.9% (active),11.1%
CCc1ccc(/C=C/c2ccc(O)c3ncccc23)[n+](C)c1,21%,24.2%,48.7%,24.5%,17.2%,83.6%,1.23% (active),18.3%,89.4%,70.9%
Cc1cccc(Cl)c1NC(=O)c1cnc(Nc2cc(N3CCOCC3)cc(N3CCOCC3)c2)s1,73.8%,68.6%,-10.4% (active),4.81% (active),51.2%,-42.1% (active),-9.13% (active),10.7%,17.1%,-4.18% (active)
